Measured values: PubChem BioAssay (NCATS)
Values joined by “and” are separate entries in the source; they are usually repeats but may differ in a detail not shown here. Identical values can stand only once. Records with an inconclusive call do not appear. Entries that show only a call come without a potency. Active and inactive are the calls of the source. The call rests on the fitted dose curve; in most records, active means well fitted cell-killing curve with a large enough effect; inconclusive means small, poorly fitted or top-dose-only effect; inactive means no such curve, though single readings can be large or run the other way.

assay: qHTS of pediatric cancer cell lines to identify multiple opportunities for drug repurposing: Primary screen for MG 63 (6-TG R) cells (AID 1347105); conditions: MG 63 (6-TG R) viability, CellTiter-Glo, 48 h; series mostly up to 46 µM; further: nearly all actives have a fitted effect of over 50% in size
Text: Drug repurposing or repositioning has been offered as a strategy for drug development in oncology programs. This approach has special potential for childhood cancers and other rare or orphan diseases, where the expected return on new drug development has been a disincentive to pharmaceuticals. […] In this project we exploit the poly-pharmacology of drugs to discover new indications via phenotypic screening of a panel of 19 well-characterized cell lines derived from solid tumors seen in children and adolescents. The goal is to identify approved drugs with previously unrecognized anticancer properties that has the potential to reveal new mechanisms and biological processes involved in carcinogenesis or drug resistance. We employed a titration-based paradigm (quantitative high-throughput screening or qHTS), where all compounds were tested at multiple concentrations for their effect on cell viability. Concentration-response curves (CRCs) were derived directly from the primary screen, and both potency and efficacy values were used to identify compounds with robust bioactivity profiles. We screened the NIH Chemical Genomics Center (NCGC) Pharmaceutical Collection (NPC) and Mechanism Interrogation Plate (MIPE) small molecule collections of approved and investigational compounds against these cell lines; and measured metabolically active cells after 48 hours of compound treatment as a proxy for cell viability. […] Assay Submitter: Nathalia J. Martinez, National Center for Advancing Translational Sciences, National Institutes of Health, Rockville, MD, USA; email: natalia.martinez@nih.gov Shen, M et al. Quantitative high-throughput phenotypic screening of pediatric cancer cell lines identifies multiple opportunities for drug repurposing. Oncotarget 2017 Dec 19;9(4):4758-4772. PMID 29435139.
The cells were obtained from University of North Carolina (UNC), Pediatric Preclinical Testing Program (PPT), and Coriell Institute (CI). qHTS cell viability assay: Cells were assayed in growth media at a density of 500-1,000 cells/well. Five microliters of cells were dispensed into 1,536-well, white, solid-bottom, TC-treated plates (Greiner Bio One) using a multidrop dispenser and incubated at 37 degrees C, 5% CO2, under a humidified atmosphere for 5 hours. Twenty-three nanoliters of compounds and controls (neutral control DMSO or positive control bortezomib at final concentration of 2.3 µM) were subsequently transferred by Kalypsys pintool. For primary screens, the MIPE collection was tested at 11-point dilutions (final concentrations range from 0.78 nM to 46 µM) and the NPC collection at 8-point dilutions (final concentrations range from 0.59 nM to 46 µM). Compounds tested in follow-up screens were assayed at 11-point dilutions. Cells were incubated for 48 hours, followed by addition of 3 µL of CellTiter-Glo (Promega). After a 15 min incubation at room temperature, samples were analyzed for luminescence intensity using a ViewLux High-throughput CCD imager equipped with clear filters.
Potency means the concentration at half of the fitted maximal effect.

Row | SMILES | Potency
1 | Nc1nc(F)nc2c1ncn2[C@@H]1O[C@H](CO)[C@@H](O)[C@@H]1O | 42.2 nM (active) and 590 nM (active)
2 | Oc1c(Cl)cc(Cl)c2cccnc12 | 6.68 µM (active) and 11.8 µM (active)
3 | CNNCc1ccc(C(=O)NC(C)C)cc1 | inactive
4 | CCCCc1oc2ccc(NS(C)(=O)=O)cc2c1C(=O)c1ccc(OCCCN(CCCC)CCCC)cc1 | 21.1 µM (active)
5 | CCOC(=O)c1ccc(OC(=O)CCCCCN=C(N)N)cc1 | inactive
6 | N=C(N)c1ccc(OCCCCCOc2ccc(C(=N)N)cc2)cc1 | inactive
7 | O=C(O)c1ccc(-n2nc(-c3ccccc3O)nc2-c2ccccc2O)cc1 | inactive
8 | NC(=O)N1c2ccccc2CC(=O)c2ccccc21 | inactive
9 | CCCCCCNC(=O)n1cc(F)c(=O)[nH]c1=O | inactive
10 | CC[C@H](C)C(=O)O[C@H]1C[C@@H](C)C=C2C=C[C@H](C)[C@H](CC[C@@H]3C[C@@H](O)CC(=O)O3)[C@H]21 | 4.22 µM (active) and 4.69 µM (active)
11 | Nc1[nH]c(=O)ncc1F | inactive
12 | Cc1cccc(N(C)C(=S)Oc2ccc3ccccc3c2)c1 | inactive
13 | CN(Cc1cc(Br)cc(Br)c1N)C1CCCCC1 | inactive
14 | O=C(O)C1CCCN(CCC=C(c2ccccc2)c2ccccc2)C1 (stereo not given) | inactive
15 | C[C@]12C=CC(=O)C=C1CC[C@@H]1[C@@H]2C(=O)C[C@@]2(C)[C@H]1CC[C@]2(O)C(=O)CO | inactive
16 | NC(=O)c1ccc2[nH]ccc2c1 | inactive
17 | CC(N)C12CC3CC(CC(C3)C1)C2 (stereo not given) | inactive
18 | C[C@@H](NCCCc1cccc(C(F)(F)F)c1)c1cccc2ccccc12 | inactive
19 | Clc1ccccc1CN1CCc2sccc2C1 | inactive
20 | O=C(O)c1cc(=O)[nH]c(=O)[nH]1 | inactive

Row | SMILES | Potency
21 | COc1cc2nc(N3CCCN(C)CC3)nc(NC3CCN(Cc4ccccc4)CC3)c2cc1OC | 9.35 µM (active)
22 | Cn1nnc2c(C(N)=O)ncn2c1=O | inactive
23 | CCc1c2c(nc3ccc(OC(=O)N4CCC(N5CCCCC5)CC4)cc13)-c1cc3c(c(=O)n1C2)COC(=O)[C@]3(O)CC | 21.1 µM (active) and 1.48 µM (active)
24 | NC(=O)c1cccnc1 | inactive
25 | CC(C(=O)O)c1ccc2c(c1)CC(=O)c1ccccc1S2 (stereo not given) | inactive
26 | CC1=NN(c2ccccc2)C(=O)C1 | inactive
27 | Cc1cc(NS(=O)(=O)c2ccc(N)cc2)no1 | inactive
28 | O=C(N[C@H](CO)[C@H](O)c1ccc([N+](=O)[O-])cc1)C(Cl)Cl | inactive
29 | O=S(=O)(c1cccc2cnccc12)N1CCCNCC1 | inactive
30 | C[C@@H](CN1CC(=O)NC(=O)C1)N1CC(=O)NC(=O)C1 | inactive
31 | CCCc1cc(C(N)=S)ccn1 | inactive
32 | COc1cc(NCc2ccc3nc(N)nc(N)c3c2C)cc(OC)c1OC | inactive
33 | Cc1ccnc2c1NC(=O)c1cccnc1N2C1CC1 | inactive
34 | COC(c1ccccc1)(c1ccccc1)[C@H](Oc1nc(C)cc(C)n1)C(=O)O | inactive
35 | CC1=C(C(=O)O)N2C(=O)[C@@H](NC(=O)C(N)c3ccccc3)[C@H]2SC1 (stereo not given in full) | inactive
36 | CCn1cc(C(=O)O)c(=O)c2cc(F)c(N3CCNCC3)nc21 | inactive
37 | C[C@@H]1CN(c2c(F)c(N)c3c(=O)c(C(=O)O)cn(C4CC4)c3c2F)C[C@H](C)N1 | inactive
38 | CC(C)C1CCC(C(=O)N[C@H](Cc2ccccc2)C(=O)O)CC1 (stereo not given in full) | inactive
39 | Cc1noc(NS(=O)(=O)c2ccc(N)cc2)c1C | inactive
40 | COC(=O)Nc1nc2ccc(S(=O)c3ccccc3)cc2[nH]1 (stereo not given) | 668 nM (active) and 14.8 µM (active)
